From PubChem BioAssay (NCI) come the findings set out here.

This test has as its system MDA-MB-468 breast. As to the kind of experiment: NCI-60 one-dose screen, 48 h (100 = growth as untreated, 0 = no growth, -100 = all killed). To be noted: 10 µM unless noted.

SMILES strings stand for the structures. Where “and” joins values, the source holds several entries; their conditions need not be identical. Equal entries are not always repeated. Compounds without any hit were thinned out: in the full panel of roughly 83,000, 20% have a hit.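 A percent growth of 40 corresponds to 60% growth inhibition; 0 means no net growth; -100 means all cells died. Active threshold: below 10.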 Unmarked numbers belong to inactive results. Calls of active or inactive are those of the source.

Consider `CCN1CCN(c2cc(-c3cn[nH]c3-c3cc(C)cc(OC)c3)nc(-c3cccnc3)n2)CC1`, for which the growth is 54.3%.
Then `O=C(NC[C@H](O)CO)c1ccncc1Nc1ccc(I)cc1F`, with 103%; and `O=S(=O)(Oc1ccc(-c2cn3ccoc3n2)cc1)C1CCCCC1`, with 92.3%; and `CCCCCN1C(=O)/C(=c2\sc3n(c2=O)C2C(NN=3)N(CC)C(=O)N2CC)c2cccc(C)c21` (stereo not given), with 34.5%.
Take `N/C(=N\c1nc2ccc([N+](=O)[O-])cc2s1)C(Cl)(Cl)Cl`: the growth is 3.78% (active).
In the case of `CC1(c2ccccc2O)NN=C(/N=C/c2cccc([N+](=O)[O-])c2)N1C(Cc1c[nH]c2ccccc12)C(=O)O` (stereo not given) it was 103%; in that of `CC[C@@H](C(=O)[C@H](C)[C@H](O)[C@@H](C)[C@H]1O[C@H]([C@@H](CC)C(=O)O)CC[C@H]1C)C1O[C@]2(C=C[C@@H](O)[C@]3(CC[C@@](C)([C@H]4CC[C@](O)(CC)[C@H](C)O4)O3)O2)[C@H](C)C[C@@H]1C` (stereo not given in full), 0.843% (active); in that of `Cn1c(=O)c2c(nc(NC3=NS(=O)(=O)c4ccccc43)n2Cc2ccccc2)n(C)c1=O`, 103%.
In the case of `COc1ccc2[nH]cc(-c3nonc3-c3c[nH]c4ccc(Br)cc34)c2c1` it was 77.8%; in that of `N#CC1=C(c2ccc(Cl)cc2)Nc2c(c(-c3ccc(Cl)cc3)nn2-c2ccccc2)C12C(=O)Nc1ccc(Cl)cc12` (stereo not given), 52.9%; in that of `O=C1/C(=C/c2ccc(F)cc2)C=C(c2ccccc2)N1CCc1ccccc1`, 72.9%.
Turning to `COc1cc(CNC(=O)CCCC/C=C/C(C)C)ccc1OCc1nnc(Nc2ccccc2F)o1`, the growth was 58.9%.
Then `Clc1ccc(N/N=c2/oc3ccccc3cc2-c2cc3ccccc3[nH]2)cc1`, with 59.8%.
With `Nc1no[n+]([O-])c1-c1nnc2c(n1)-c1ccccc1C2=O`, the growth is 41.5%.
In the case of `COC(=O)[C@H]1CCCN1C(=O)[C@H]1CCCN1C(=O)[C@@H](Cc1c[nH]c2ccccc12)NC(=S)Nc1cc(C(F)(F)F)cc(C(F)(F)F)c1`, the growth is 21%.
Regarding `CN1CCN(C(=O)[C@]23CCC(C)(C)C[C@H]2C2=CC[C@@H]4[C@@]5(C)C/C(=C/c6ccncc6)C(=O)C(C)(C)[C@@H]5CC[C@@]4(C)[C@]2(C)CC3)CC1`, the growth was 44.6%.
Then `O=C(Nc1ccc(C(=O)/C=C/c2ccc(N3CCOCC3)cc2)cc1)Nc1ccc([N+](=O)[O-])cc1`, with 91%; and `COc1ccc2c(c1)c(-c1nn3cc(-c4cccs4)nc3s1)cn2C`, with 71.5%; and `CCCNC(=O)Oc1ccc(/C(=C(/CC)Cc2ccccc2)c2ccc(OCCN(CC)CC)cc2)cc1`, with 68.6%.
Regarding `Cc1ccc(Cl)cc1NC(=O)c1cc2ccccc2cc1O`, the growth was -58.7% (active).
Then `CN1CCN(Cc2occc(=O)c2O)CCN(C)CCN(Cc2occc(=O)c2O)CC1`, with 111% and 87.9%.
On to `N#CC1=C(c2ccccc2)Nc2c(c(-c3ccc(Cl)cc3)nn2-c2ccccc2)C12C(=O)Nc1ccc(Cl)cc12` (stereo not given), for which the growth is 70%.
In the case of `O=C(Nc1ccccc1O)c1ccc(NS(=O)(=O)c2cccc3cccnc23)cc1` it was 49.8%.
Then `CN(C)c1ccc2c(c1)OC(N)=C(C#N)C2c1ccc2c(c1)CCCN2C` (stereo not given), with 20.6%; and `S=c1[nH]nc(-c2cc3ccc2CCc2ccc(cc2)CC3)n1-c1ccccc1`, with 109%; and `Cc1cc(-c2ccc(N=Nc3ccc4c(S(=O)(=O)O)cc(S(=O)(=O)O)c(N)c4c3O)c(C)c2)ccc1N=Nc1ccc2c(S(=O)(=O)O)cc(S(=O)(=O)O)c(N)c2c1O`, with 98.2%.
In the case of `COc1ccc2c(c1)c(/C=N/Nc1ccnc3cc(Cl)ccc13)cn2C` it was -87.3% (active); in that of `CSc1nc(N)c(N)c(N)n1`, 114%.
Regarding `CCN(CCNc1ccc(C)c2sc3cc(Cl)ccc3c(=O)c12)CC(C)O` (stereo not given), the growth is 62.2%.
Then `COc1cc(NC(C)CCCNC(C)C)c2ncccc2c1OC` (stereo not given), with 32.8%.
Then `CCOC(=O)/C(=C/c1ccc(OC)cc1)N(CC)CC`, with 106%; and `CCCCCCCCC(=O)OCCCC(CCC(CCC1CCCO1)OC(=O)CCCCCCCC)OC(=O)CCCCCCCC` (stereo not given), with 111%.
For `CC(C)OC1=C(Cl)C(=O)c2ccccc2C1=O`, the growth was 69.1%.
Consider `CC(=O)n1nc(C(=O)OC(C)(C)C)c2cc(F)c(F)cc21`, for which the growth is 97.4%.
In the case of `Nc1c(C(=O)C[C@@H](N)CO)ccc2c1C(=O)CCO2`, the growth was -14.1% (active).
For the compound `O=C(Nc1cccc(-n2cc(-c3ccncc3)c(-c3ccc(O)c(Cl)c3)n2)c1)Nc1cccc(C(F)(F)F)c1`, the growth is 18.5%.
Then `C[n+]1c2ccccc2nc2ccc(NCCO)cc21`, with 94%.
In the case of `O=C1NC(=O)C2(CCCC2C(=O)O)N1` (stereo not given), the growth is 107%.
As to `CCCn1cnc2c(c1=N)C(c1ccc(F)cc1)c1sc3c(C)cccc3c1O2` (stereo not given), the growth was -26.7% (active).
In the case of `Cc1ccc(-c2csc(N)n2)cc1` it was 104%.
With `Cc1ccc2oc3nc(C)c(C(=O)NCc4ccccc4)cc3c(=O)c2c1`, the growth was 96.7%.
As to `CN(C)CCCNC(=O)c1cncnc1Nc1ccc(OCc2cccc(F)c2)c(Cl)c1`, the growth is -7.83% (active).
As to `COc1ccc(C2=C(c3cccc(OC)c3)C(=O)c3ccc(C)nc3C2=O)cc1`, the growth was -60.8% (active).
Then `COc1cc(-c2csc(NC(=O)c3cc(-n4cnc(C)c4)cc(C(F)(F)F)c3)n2)cc(OC)c1OC`, with 78.4%.
As to `COC(=O)c1cc(=O)nc(N/N=C/c2ccco2)s1`, the growth was 61.7%.
Take `Cc1cc(N2CCCC2)nc(N(CCCNc2ccnc3cc(Cl)ccc23)Cc2ccc3c(c2)OCO3)n1`: the growth is -47.4% (active).
Then `COc1ccc(-n2c(C(O)c3ccccc3)nn(CN3CCOCC3)c2=S)cc1` (stereo not given), with 97.5%; and `Clc1ccc(/C=C/c2nc(N3CCOCC3)c3nc(Cl)c(Cl)cc3n2)cc1`, with 102%.
`N#C/C(=C\c1ccc(-c2ccc(Cl)cc2)o1)C(=O)Nc1ncc(Cc2ccc(Br)cc2)s1`: the growth is 25.7%.
For the compound `O=C(COc1ccccc1)N1N=C(c2ccc(Cl)cc2)CC1c1c[nH]c2ccccc12` (stereo not given), the growth is 85.7%.
In the case of `CC(=O)C1=C(O)C=C2Oc3c(C(=O)/C=C/c4cc(C(F)(F)F)cc(C(F)(F)F)c4)c(O)c(C)c(O)c3[C@]2(C)C1=O` it was -69.3% (active); in that of `COc1ccc(-c2nc(SCC(=O)Nc3ccc(C(=O)/C=C/c4ccc(Cl)cc4)cc3)[nH]c(=O)c2C#N)cc1`, 39.4%.
Regarding `C=C1C(=O)O[C@H]2[C@H]1CC/C(COC(=O)NCc1ccc(OC)cc1)=C\CC[C@@]1(C)O[C@@H]21`, the growth is 27.7%.
As for `CC1(C(=O)O)NC(C(=O)O)Cc2c1[nH]c1ccccc21` (stereo not given), the growth is 113%.
In the case of `Cn1cc(-c2nc(-c3c[nH]c4ccncc34)cs2)c2cc(F)ccc21` it was -72.8% (active).
As to `C/C(=C(/c1ccc(Cl)cc1)c1ccc(OCCN2CCCC2)cc1)c1ccc(Cl)cc1`, the growth was 91.1%.
Regarding `O=C(O)c1ccc(OCc2ccccc2)cc1`, the growth is 104%.
`CCN(CC)CCCC(C)NCc1ccccc1` (stereo not given): the growth is 112%.
Then `COc1ccc(-c2cc(-c3nnc(SCC(=O)Nc4ccc(C(C)=O)cc4)n3-c3ccccc3)c3ccccc3n2)cc1OC`, with 111%; and `COc1ccc(-c2nc(NCCO)[nH]c(=O)c2C#N)cc1`, with 112%; and `Cc1oc2nc[nH]c(=O)c2c1C(=O)/C=C/c1ccc(Br)cc1`, with -55.4% (active).
As to `CCN(CC)CCNC(=O)c1c(C)[nH]c(/C=C2\C(=O)Nc3ccc(F)cc32)c1C`, the growth is -56.4% (active).
Turning to `COC(=O)C1(NC(=O)CNC(=O)OCc2ccccc2)CCCC1`, the growth is 96.1%.
In the case of `O=C(c1ccccc1)C1C(=O)N2C(=S)N(c3ccccc3)C(=O)C2C1c1ccc(Cl)cc1` (stereo not given) it was 0.678% (active); in that of `COc1cc(OC)cc(C(=O)Nc2sc3c(c2C(N)=O)CCC(=O)C3)c1`, 37.1%.
For the compound `Cc1cccc(/C=C/c2c(C(=O)/C=C/c3ccccc3)c(C)nc3ccccc23)c1`, the growth was -51.1% (active).
Consider `CN(C)C=Nc1cc(Cl)ccc1Cl`, for which the growth is 102%.
Then `O=C(Cn1c2ccccc2c2ccncc21)N/N=C\c1ccc2ccccc2c1`, with 19.7%; and `COc1cc(NC(=O)c2cc3ccccc3cc2O)c(OC)cc1Cl`, with -5.6% (active); and `CC(=O)Cc1cccnc1`, with 97.1%.
As for `O=C(CCCCCCNC(=O)C(O)(O)C(F)(F)F)Nc1ccc(Cl)cc1`, the growth was 16.9%.
Take `C=CCCCOC1[C@H](OCc2ccccc2)C(OCc2ccccc2)C(OC)O[C@@H]1CNC(=O)c1cccc(I)c1` (stereo not given in full): the growth was 24.8%.
Then `O=C(Nc1cc(-c2cccnc2)nc(NCCCN2CCOCC2)n1)c1cc(Br)cc(C(F)(F)F)c1`, with 52.8%; and `Cc1nn(-c2ccccc2)c(Oc2ccccc2)c1/C=N/NC(=O)Cn1c(=O)sc2ccccc21`, with 13.7%; and `CS(=O)(=O)c1ccc(-c2cc3c(oc2=O)-c2ccccc2OC3O)cc1` (stereo not given), with 91.6%.
As to `C[C@@]1(N2C(=O)OC[C@@H]2c2ccccc2)C(=O)N([C@H](CC(=O)N2CCC(N3CCCCC3)CC2)C(=O)NCc2cccc(C(F)(F)F)c2)[C@@H]1/C=C/c1ccccc1`, the growth was 23.7%.
`COc1cc2c(cc1-c1c(C)noc1C)ncc1nc(C3CCC(F)(F)CC3)n([C@H](C)COC(F)F)c12`: the growth is 33.6%.
Turning to `c1ccc(C2NCCNC2c2ccccc2)cc1` (stereo not given), the growth was 111%.
Then `CCOc1ccc(I)cc1`, with 105%; and `O=C(Nc1ccc(-n2cc(-c3ccncc3)c(-c3ccc(Cl)c(O)c3)n2)cc1)c1ccc(Cl)c(Cl)c1`, with 54.2%.
